Laboratory results from the OligoGym collection.

target: PPARGC1A; assay: pooled miR-30 sensor sort-seq; sequence = guide strand; details: shRNA
Further: reference of the scale not given here.

| Sequence | sensor-assay potency score (higher = more potent) |
| --- | --- |
| TTACATTTGAATATTCTTGATT | 0.253 |
| TTGCTGTTGACAAATACTCTTC | -0.955 |
| TAGTTGTCTAGAGTCTTGGAGC | -1.01 |
| TTGACAAATACTCTTCGCTTTA | -1.03 |
| TTCGTCGTCAAAAACAGCTTGA | -0.0941 |
| TAGGTCTGCATAGTTAGACTTG | -0.55 |
| TTTCTAGTTGTCTAGAGTCTTG | -1.22 |

target: PPCS; assay: as above; details: shRNA

| Sequence | sensor-assay potency score (higher = more potent) |
| --- | --- |
| TTCTCTTCTATCTCTACGCCTT | -0.45 |
| TAAACACAAAGGACTGTCGTGA | 0.415 |
| TTCACCATCTCTAAGAGCCCTG | -0.3 |
| TACAATAAACACAAAGGACTGT | 0.367 |
| TTTGGCACCATCTTCATTGTTA | 0.148 |
| TTCATTGTTATCTGCAGTGGGC | -0.306 |
| TTGATGCTGATAAATTTCCAAA | -1.35 |
| TAAATTTCCAAAGCCTTCCGAG | -0.661 |
| TCTGATAGCAATAACTTGGTTT | 0.221 |
| TTATCCACTATCTTCTCTTCTA | -0.111 |
| TTGTAGTTTTCACCATCTCTAA | -1.34 |
| TTTTTTTGTAGTTTTCACCATC | -0.312 |

target: PPEF1; assay: as above; details: shRNA

| Sequence | sensor-assay potency score (higher = more potent) |
| --- | --- |
| TTGTATGTGAGTGAAATTCGGC | -0.494 |
| TATCGAGTCCACATAATCCCAT | -1.01 |
| TTTTCCATAGTATCCACTCTTT | -0.493 |
| TTTTATTGTGCTTCGAGTCAGT | 0.317 |
| TTTTCTGTGGTCTTGAAGTTGG | -0.736 |
| TTATGCAAAATTTCTTTCGTGA | 0.493 |
| TAATGCTGAAACCAAATCCTAT | -0.921 |
| TAATCTTACCAATAACAGCTTG | -0.683 |
| TAGTTTTCCAACATGAAGGAAA | -0.591 |
| TAGTAGTTTTCTCTTGTGCTGT | -0.247 |
| TTCATCAGCATATTCGATGGAC | -0.181 |
| TTGTTCATCAGCATATTCGATG | -0.664 |

target: PPIA; assay: as above; details: shRNA

| Sequence | sensor-assay potency score (higher = more potent) |
| --- | --- |
| AAACTTAACTCTGCAATCCAGC | -0.893 |
| ATAATCATAAACTTAACTCTGC | 0.46 |
| TATTTCATAATCATAAACTTAA | -0.804 |
| TCATCTTCAAATTTCTCCCCAT | -0.0656 |
| TTGCTGGTCTTGCCATTCCTGG | -1.6 |
| TAAACTTAACTCTGCAATCCAG | -0.459 |
| TTCTGCTGTCTTTGGGACCTTG | -0.756 |
| TTTCACTTTGCCAAACACCACA | -0.879 |
| TAACCAAATCCTTTCTCTCCAG | -0.631 |
